IDH1 R132H inh: blocks human mutant IDH1 R132H enzyme; O75874; IDH1-R132H enzyme, NADPH consumption, diaphorase/resazurin fluorescence; Potency, µM (titrated, usually from 76.6 µM), inactives show at the top dose activity change, negative = inhibition, hits mostly inhibitors; 0.093% of 390,000 active; AID 602179; note: % is set by controls: 0 for no effect and ±100 for the full control effect; nearly all actives have a fitted effect of over 65% in size
Target sequence (O75874 whole entry R132H, stated change not applied): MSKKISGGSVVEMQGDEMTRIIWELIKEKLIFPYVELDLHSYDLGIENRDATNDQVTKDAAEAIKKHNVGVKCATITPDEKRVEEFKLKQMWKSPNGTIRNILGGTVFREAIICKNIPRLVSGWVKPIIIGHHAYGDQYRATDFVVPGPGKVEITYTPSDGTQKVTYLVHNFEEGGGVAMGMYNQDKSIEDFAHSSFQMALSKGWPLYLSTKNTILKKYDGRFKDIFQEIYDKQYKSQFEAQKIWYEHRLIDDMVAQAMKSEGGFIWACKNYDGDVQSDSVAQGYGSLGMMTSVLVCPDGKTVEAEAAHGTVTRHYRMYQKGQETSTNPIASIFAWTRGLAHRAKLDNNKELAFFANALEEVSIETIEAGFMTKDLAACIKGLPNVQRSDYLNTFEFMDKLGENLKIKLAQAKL
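IDH1-R132H (0.5 ug/mL) preincubated 30 min with compound, then NADPH (0.016 mM) and alpha-KG (2 mM) added; 80 min at RT, pH 7.5. Remaining NADPH coupled via diaphorase/resazurin to fluorescence (540/590 nm); concentration-response curves normalized to no-enzyme control.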
GLP-1R inv ag: acts as inverse agonist at human GLP-1 receptor | Potency, µM (top dose mostly 38.3 µM), for the others: at the highest dose activity change, negative = inhibition, usual class: inhibitors | HEK293 GLP-1R CRE-luciferase, luminescence, 24 h; GLP-1R form is constitutively active | P43220 | 1.6% of 410,000 active; note: % is set by controls: 0 for no effect and ±100 for the full control effect; nearly all actives have a fitted effect of over 55% in size
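Seeding at 200 cells/uL, 12 h culture, 24 hr compound treatment, then luciferase reagent and a luminescence read; cells are HEK293 stably expressing a constitutively active GLP-1R plus cAMP-responsive luciferase.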
GLP-1R agonist: GLP-1 receptor (human) agonism; P43220; HEK293 GLP-1R CRE-luciferase, luminescence, 4-6 h; cells express a hypersensitive GLP-1R form; Potency, µM (doses to about 45.6 µM), inactives show top-dose activation, actives largely listed as activators; 0.007% of 380,000 active; note: % of control where 0% means no effect
GLP1R cytotox: cytotoxicity in counter-screen for GLP-1R inverse agonists. 0.13% of 410,000 active. HEK293 cAMP-luciferase reporter cells, luminescence, 24 h. Potency, µM (highest dose often 38.3 µM), for inactives: at the highest dose activity change, negative = inhibition, most hits filed as inhibitors;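 note: loss of luciferase light is scored as toxicity; % is set by controls: 0 for no effect and ±100 for the full control effect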
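A 23 nL compound transfer followed 12 hours of cell culture at 37 deg C; exposure then lasted 24 hr. Luciferase assay detection reagent was dispensed and plates read for luminescence after a 12 min room-temperature wait.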
TrxR1 substrate: rat thioredoxin reductase 1 substrate activity. O89049. purified TrxR1 substrate turnover, NADPH consumption readout. Potency, µM (doses to about 114 µM), for the others: at the highest dose activity change, negative = substrate turnover. 0.01% of 390,000 active. AID 588456; note: % is set by controls: 0 for no effect and ±100 for the full control effect; nearly all actives have a fitted effect of over 50% in size
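Rat TrxR1, dispensed at 90 nM, was prereduced with 400 uM NADPH (final) for 5 min at ~22 deg C, then incubated with compound 15 min before 400 uM selenite. A first-read NADPH fluorescence drop versus no-compound background flagged substrates.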
TrxR1 inh: inhibitors of rat thioredoxin reductase 1; O89049; recombinant rTrxR1, NADPH fluorescence consumption, selenite substrate; Potency, µM (top dose mostly 114 µM), inactives show at the highest dose activity change, negative = inhibition, hits mostly inhibitors; 1% of 390,000 active; note: % is set by controls: 0 for no effect and ±100 for the full control effect; nearly all actives have a fitted effect of over 65% in size
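Rat TrxR1 (90 nM in the dispensed reagent) was pre-reduced with 400 uM NADPH for 5 min at room temperature, then incubated with compound for 15 min. After 400 uM selenite was added, NADPH fluorescence (Ex 340/Em 450 nm) was followed for 8 min.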
* hit, by the source's call; ? = inconclusive; / = no result given; [ ] = remark or other dose. An excerpt weighted towards active compounds, which were near 2.7% of everything screened. Calls come from the whole dose curve; as a rule, active = well fitted curve in the direction sought with a large enough effect; inconclusive = small, poorly fitted or top-dose-only effect, or another doubt; inactive = no such curve, though single readings can be large; an effect the other way counts as inactive or inconclusive. Potency is the fitted concentration of half-maximal effect.

SMILES	IDH1 R132H inh	GLP-1R inv ag	GLP-1R agonist	GLP1R cytotox	TrxR1 substrate	TrxR1 inh
CCOc1ccc(NC(=O)C2CCCN(S(=O)(=O)c3cccc4nonc34)C2)cc1 (stereo unspecified)	-8%	9%	-2%	2%	-1%	4%
CCOc1ccc(NS(=O)(=O)c2ccc3[nH]c4c(c3c2)CCCCC4)cc1	-23%	?	/	-7%	-6%	24%
COc1ccc(-c2sc(N)nc2-c2ccccc2)cc1	/	/	/	/	2%	1%
Cc1ccc(S(=O)(=O)/N=C(\Sc2ccccc2)c2ccccc2)cc1	1%	3%	2%	9%	14%	2.8µM*
CC1(C)CC(NS(=O)(=O)c2ccc(C(C)(C)C)cc2)CC(C)(C)N1	-11%	3.5µM*	3%	-14%	0%	22%
CC(=O)c1cc(O)c2ccccc2c1O	22%	14%	-5%	-9%	-4%	32µM*
COc1ccc(C=Cc2ccc3ccccc3n2)c(OC)c1	12%	4.5µM*	-5%	121%	/	/
Cn1c(SCC(=O)N2CCOCC2)ncc(C(=O)Nc2ccccc2)c1=O	16%	10%	/	-6%	5%[57.1 µM]	15%[57.1 µM]
COc1cccc(CCN2CCC(CNS(=O)(=O)c3cc(-c4cc(C)no4)ccc3OC)CC2)c1	5%	?	5%	?	2%	27%
CC1(C)Nc2ccc(O)cc2-c2c1ssc2=S	4%	4%	-5%	?	5%	-19%
CC1CCN(c2cc(N(C)CCO)c([N+](=O)[O-])c3nonc23)CC1	-7%	-14%	-6%	1%	-14%	45µM*
CCCc1nn2c(=O)cc(COC(=O)c3cccc(NC(=O)c4ccc(OCC)cc4)c3)nc2s1	5%	-24%	/	1%	1%[57.1 µM]	15%[57.1 µM]
Cc1ccc2ncnc(NCc3ccco3)c2c1	/	/	/	/	-4%	79µM*
CC1(C)Oc2c(ccc(O)c2CN2CCOCC2)C2=C1CCCC2	8%	7.1µM*	2%	-6%	-1%[11.4 µM]	-3%[11.4 µM]
COc1ccccc1C(=O)Nc1ccnn1C1CCN(CCCC2CCCC2)CC1	5%	?	-3%	?	-3%	-26%
CC(C)n1ncc2c(C(=O)O)cc(C3CC3)nc21	10%	1%	-7%	-10%	13%[57.1 µM]	22%[57.1 µM]
Cc1cc(=O)n(CC(=O)N2CCCc3ccccc32)c2c1c(C)nn2-c1cccc(F)c1	-6%	4%	/	12%	3%[57.1 µM]	16%[57.1 µM]
CC(C)S(=O)(=O)c1oc(-c2cccs2)nc1S(=O)(=O)c1ccc(F)cc1	36%	?	/	10µM*	29%	0.71µM*
COc1ccc(NC(=O)C(=O)NCC2CCCN2S(=O)(=O)c2cc(C)ccc2C)cc1 (stereo unspecified)	4%	4µM*	-4%	?	-4%	-2%
O=c1c2ccccc2oc2ccc(-c3ccoc3)cc12	/	/	/	/	14%	?
Cc1ccc(C2C(C(=O)c3cc4ccccc4o3)=C(O)C(=O)N2CCN2CCOCC2)o1 (stereo unspecified)	-4%	48%	11%	17%	-9%	22µM*
O=C1C2C3C=CC(CC3)C2C(=O)N1c1ccc(F)cc1 (stereo unspecified)	7%	7%	-2%	9%	12%[57.1 µM]	11%[57.1 µM]
CC(C)c1ccc(NC(=O)CCn2c(=O)c3cccn3c3ccccc32)cc1	-11%	?	/	2%	4%[11.4 µM]	22%
CCN(CCNCC(O)COCc1ccc(Cl)cc1)c1cccc(C)c1 (stereo unspecified)	3%	10µM*	0%	?	4%	13%[57.1 µM]
CCOC(=O)COc1ccc(C)cc1C(=O)c1ccn2nc(-c3ccc(F)cc3)cc2n1	?	1%	-2%	0%	15%	17%
SMILES	IDH1 R132H inh	GLP-1R inv ag	GLP-1R agonist	GLP1R cytotox	TrxR1 substrate	TrxR1 inh
CC1(Cc2cc(Cl)ccc2C(F)(F)F)C(=O)Nc2ccc(-c3ccc(F)c(Cl)c3)cc21 (stereo unspecified)	/	?	-26%	11µM*	/	/
Cc1csc(NC(=O)/C=C/c2ccc(C)o2)n1	6%	23%	1%	-7%	-2%	?
Cc1cc(-c2ccccc2)nc(Oc2cccc(C(F)(F)F)c2)c1S(C)(=O)=O	2%	10µM*	7%	7%	14%[57.1 µM]	32%[57.1 µM]
CN(CC(=O)Nc1ccc(F)cc1)C(=O)c1cc2c(s1)CCCCC2	-10%	10µM*	19%	-16%	2%[57.1 µM]	7%[57.1 µM]
COc1ccc(NC(=O)CCN2CCN(C/C=C/c3ccccc3)CC2)cc1	-11%	-18%	5%	-12%	-3%	18%
CCc1c(C)c2ccccc2[nH]c1=O	/	/	/	/	8%	22%
CC(=O)NC1=C(Nc2ccc(N(C)C)cc2)C(=O)c2ccccc2C1=O	14%	4µM*	-1%	?	-4%	-9%
OC(CNC1CCCC1)COc1ccc(-c2ccccc2)cc1 (stereo unspecified)	2%	8.9µM*	1%	10%	9%[57.1 µM]	25%[57.1 µM]
COc1ccc(CN(CCC#N)CCC2(c3ccccc3)CC(C)N(C)CC2C)cc1OC (stereo unspecified)	4%	10µM*	3%	?	9%[57.1 µM]	16%[57.1 µM]
Cc1cccc(-n2ncc(C(=O)NCc3ccc4c(c3)OCO4)c2C2CCN(C(=O)OC(C)(C)C)CC2)c1	-4%	?	/	-26%	4%	20%
CC(C)C(=O)NC(c1cccc([N+](=O)[O-])c1)c1ccc2cccnc2c1O (stereo unspecified)	1%	?	-14%	2.5µM*	8%[2.29 µM]	15%[57.1 µM]
CC(C)(C)n1ncc2c(=O)n(Cc3ccccc3)cnc21	/	/	/	/	-1%	6%
Brc1ccc(-c2nn3c(-c4ccco4)nnc3s2)o1	-1%	70%	21%	-22%	-1%[57.1 µM]	28µM*
O=C1SCCN1N=Cc1ccc([N+](=O)[O-])o1	6%	18%	1%	-34%	-3%[57.1 µM]	-57%[57.1 µM]
Cc1cc(C)c(OCC(=O)N(Cc2ccc(N(C)C)cc2)CC2CCCO2)c(C)c1 (stereo unspecified)	7%	?	/	3%	0%	17%
CCOC(=O)Cc1csc(NC(=O)CSc2nnnn2-c2ccc(C)cc2C)n1	-1%	6.3µM*	-2%	-19%	-4%[57.1 µM]	10%[57.1 µM]
